Screening results (PubChem)
A selection: hits, their analogues and other compounds. The true share with any hit is near 19%.
HT1080 IDH1KD tx – qHTS for induction of synthetic lethality in tumor cells producing 2HG: qHTS for the HT-1080-IDH1KD cell line. HT-1080 IDH1 knockdown viability, ATP luminescence, 48 h. Potency, µM (titrated, usually from 46.1 µM), inactives show top-dose activity, negative = toxicity, hits mostly cytotoxic. hit rate 2% among 360,000. AID 686971, 2013;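 note: potency is the fitted concentration of half-maximal effect; 0% = DMSO wells and -100% = cell-free medium wells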
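In this qHTS, HT-1080 cells depleted of IDH1 are exposed for 48 h at 37 °C to compound titrations. Toxicity is scored from CellTiter-Glo luminescence, with DMSO as full viability and medium alone as none.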
DT40 TDP1 no CPT – qHTS for Inhibitors of human tyrosyl-DNA phosphodiesterase 1 (TDP1): qHTS in cells in absence of CPT; DT40 Tdp1-/- hTDP1 cells, no CPT, ATP luminescence, 48 h; Potency, µM (top dose mostly 46.2 µM), for the others: at the highest dose activity change, negative = growth inhibition, actives largely listed as inhibitors; hit rate 15% among 420,000; AID 686978, 2013; note: potency is the fitted concentration of half-maximal effect; nearly all actives have a fitted effect of over 55% in size
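Compound effects on proliferation are scored in DT40 Tdp1-/-;hTDP1 cells in the absence of CPT. ATP levels (CellTiter-Glo luminescence) are recorded after a ≥48 hr, 37 °C incubation.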
IL-1B inflam inh – qHTS for Inhibitors of Inflammasome Signaling: IL-1-beta AlphaLISA Primary Screen | activity change, % at 57.5 µM | THP-1 LPS/ATP IL-1B secretion, AlphaLISA, 16 h; active compounds read low | hit rate 4.7% among 360,000; in the data active = activity change below about -50%; inconclusive = mostly about -30% to -49%
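THP-1 cells pretreated 1 hr with compounds (up to 57.5 uM final), then stimulated with LPS (250 ng/mL final) plus ATP (1.25 mM final); secreted IL-1B measured by AlphaLISA after 16 hr, decreased signal indicating inhibition.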
HT1080NT lethal – qHTS for induction of synthetic lethality in tumor cells producing 2HG: qHTS for the HT-1080-NT fibrosarcoma cell line; HT-1080-NT fibrosarcoma viability, CellTiter-Glo ATP luminescence, 48 h; Potency, µM (doses to about 46.1 µM), for the others: at the highest dose activity, negative = less viability, actives largely listed as cytotoxic; hit rate 1.6% among 360,000; AID 686970, 2013;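 note: NT is the 2HG producing partner of a matched IDH1 knockdown line; potency is the fitted concentration of half-maximal effect; 0% = DMSO-treated cells and -100% = media-only wells without cells; nearly all actives have a fitted effect of over 55% in size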
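750 cells/well, RPMI + 5% FBS; 2 h settle, compound pin-transfer, 48 h at 37 degrees C. CellTiter-Glo 10 min RT, luminescence. Normalized to DMSO and media-only wells.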
DT40 TDP1 CPT – qHTS for Inhibitors of human tyrosyl-DNA phosphodiesterase 1 (TDP1): qHTS in cells in presence of CPT | chicken DT40 Tdp1-/-;hTDP1 cells + 20 nM CPT, ATP luminescence, 48 h | hit rate 12% among 420,000 | Potency, µM (doses to about 46.2 µM), inactives show top-dose activity change, negative = growth inhibition, usual class: inhibitors; note: potency is the fitted concentration of half-maximal effect; nearly all actives have a fitted effect of over 55% in size
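Chicken DT40 Tdp1-/- cells stably complemented with human TDP1 were seeded at 400 cells/well in medium containing 20 nM camptothecin, exposed to pin-transferred compounds, and grown at 37 °C for at least 48 hr. Viability was read as ATP luminescence.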
Active calls of the source: *; ? = inconclusive; . = no result shown; [ ] = another dose, or the depositor's remark. Unless noted, calls come from the whole dose curve; as a rule, active = well fitted curve in the direction sought with a large enough effect; inconclusive = small, poorly fitted or top-dose-only effect, or another doubt; inactive = no such curve, though single readings can be large; an effect the other way counts as inactive or inconclusive. Unless noted, % is set by controls: 0 for no effect and ±100 for the full control effect.

SMILES	HT1080 IDH1KD tx	DT40 TDP1 no CPT	IL-1B inflam inh	HT1080NT lethal	DT40 TDP1 CPT
COc1ccc(S(=O)(=O)n2ccc(C(C)Oc3ccc(-c4ccccc4)c(F)c3)n2)cc1 (stereo not drawn)	?	18.4µM*	?	-16.3%	25.9µM*
CCOc1ccccc1N(CC(=O)N1CCCCCC1)S(=O)(=O)c1ccc(C)cc1	-7.0%	?	0.0	-2.3%	23.1µM*
C=CCN1C(c2ccc(Br)cc2)=CS/C1=C(/C#N)c1nnc(N2CCOCC2)n1-c1ccccc1	-13.3%	8.2µM*	-10.0	-11.9%	7.31µM*
COC(=O)N/N=C\c1c(C)nn(-c2ccccc2)c1Cl	-3.8%	-10.9%	-16.8	19.1%	10.3%
Cc1cc(Br)cn2c(Cc3ccccc3)c(-c3ccccc3)nc12	-12.0%	?	38.5	-8.9%	29.1µM*
COc1cc(C(=O)NCCOc2ccc(Cl)cc2)ccc1OCc1c(C)noc1C	-11.9%	?	36.2	-5.7%	-24.6%
COc1ccc(NC(=O)NCCc2c(C)nn(C)c2C)c(OC)c1	.	8.5%	.	.	1.2%
O=C(Nc1ccc2c(c1)OCO2)c1cc(-c2ccc(O)cc2)on1	2.06µM*	-23.6%	-11.4	2.06µM*	-24.3%
Cc1cccc(N2CCN(C(=O)CCC(=O)N3CCOc4ccc(Cl)cc43)CC2C)c1 (stereo not drawn)	-13.7%	?	?	-16.9%	?
COc1ccc(NC(=O)c2cccnc2Nc2ccc(OC)cc2)cc1	-26.3%	?	-23.1	-19.0%	16.4µM*
NCCCCc1cn(CC(=O)N2CCNCC2)nn1	8.7%	3.6%	2.2	-1.0%	21.9%
Cc1ccc(OCC(=O)N2CC3(C)CC2CC(C)(C)C3)cc1 (stereo not drawn)	-1.0%	?	-6.8	-0.4%	?
COCCNC(=S)N(CCc1c(C)[nH]c2ccc(OC)cc12)Cc1cccnc1	-3.6%	-8.6%	0.0	2.5%	10.4%
CCc1cccc(C)c1NC(=O)NC1COc2ccccc2C1 (stereo not drawn)	.	-25.5%	.	.	-25.3%
C=CC[C@@H](CC(=O)N[C@H](CO)Cc1ccccc1)C(=O)N[C@H](COC(=O)[C@@H](CC=C)Cc1ccc(F)cc1)Cc1ccccc1	-1.1%	14.6µM*	-1.6	4.9%	23.1µM*
CCCOc1ccc(C(=O)Nc2cc(S(=O)(=O)N3CCOCC3)ccc2N2CCN(CC)CC2)cc1OC	-4.6%	-17.7%	-18.1	-3.8%	-3.7%
C[C@H](CO)N1C[C@H](C)[C@@H](CN(C)C(=O)NC2CCCCC2)Oc2ccc(NC(=O)Nc3ccccc3)cc2C1=O	-0.3%	-10.9%	6.7	6.4%	-16.1%
COc1cccc(CNC(=O)c2ccc(-c3nc(COc4ccccc4)c(C)o3)cc2)c1	.	9.2µM*	.	.	14.6µM*
O=C1NC2c3c(I)sc(I)c3C(=O)C2O1 (stereo not drawn)	?	7.31µM*	-56.0*	?	6.51µM*
CC1(C)C(=O)C=C(N2CCCCC2)c2ccccc21	-5.9%	?	9.7	-2.2%	?
Cc1ccc(S(=O)(=O)NCCC(=O)N2CCC(Cc3ccccc3)CC2)cc1	-8.8%	20.6µM*	-0.3	0.2%	14.6µM*
COc1cc2sc3ccc(C#Cc4ccccn4)cc3c(=O)c2cc1OC	-0.6%	?	-7.0	?	-88.9%
O=CNc1cc(-c2ccccc2Oc2ccccc2)cn2c(-c3ccc(F)cc3)cnc12	?	10.3µM*	10.5	?	?
COCCCNc1ccn2nc(-c3ccc(OCc4ccccc4)cc3)cc2n1	?	?	20.0	9.3%	16.4µM*
Cc1csc(=O)n1CC(=O)OCC(=O)NC(C)c1ccc(F)cc1 (stereo not drawn)	9.5%	0.6%	0.0	12.7%	-16.6%
SMILES	HT1080 IDH1KD tx	DT40 TDP1 no CPT	IL-1B inflam inh	HT1080NT lethal	DT40 TDP1 CPT
CC1OCC23CC[C@@]4(C)CCC(C)(C)C[C@H]4[C@]2(C)CCC12C3CC[C@@]1(C)C2C(=O)CC(=O)[C@@H]1C (stereo partly drawn)	.	-4.2%[9.04 µM]	.	.	13.6%[9.04 µM]
CCCCn1c(SCC(=O)NCc2ccco2)nc2ccc(N3CCOCC3)cc2c1=O	?	?	21.9	-28.8%	?
CC(C)C(=O)NCC(c1ccc2c(c1)OCO2)N1CCN(c2ccccc2F)CC1 (stereo not drawn)	.	-6.7%	.	.	-2.8%
CCOC(=O)c1ccc(NC(=S)N(CCCN2CCCCC2)Cc2ccco2)cc1	?	?	-52.7*	?	-9.5%
CSc1ccc(C2c3c(oc4cc(C)cc(C)c4c3=O)C(=O)N2CCO)cc1 (stereo not drawn)	.	23.1µM*	.	.	?
CCN(CC)c1nn2c(=O)c(C(=O)NCCc3ccccc3C)cnc2s1	.	?	.	.	16.4µM*
Cn1c(SCC(=O)c2ccccc2)ncc(C(=O)Nc2ccccc2)c1=O	-8.2%	20.6µM*	14.8	-2.0%	?
CCOC(=O)/C(=C/C=C/c1ccccc1)NC(=O)c1ccccc1	3.4%	-15.8%	-11.6	-4.3%	-14.4%
Cc1cccc(C)c1NC(=O)CNC(=O)CNC(=O)c1ccc2c(c1)OCO2	-5.1%	5.3%	-1.1	-0.9%	-7.6%
Cc1ccc(C)c(NC(=O)CCC(=O)NNC(=O)c2cccc([N+](=O)[O-])c2)c1	-3.2%	-2.2%	2.3	-4.6%	-19.2%
COC(=O)c1cc(S(=O)(=O)NCc2ccc(Br)cc2)c[nH]1	-1.7%	-15.2%	7.4	-1.6%	-14.1%
COc1cc(C(C)=O)ccc1OCC(=O)Nc1ccc(S(=O)(=O)N2CCCCC2)cc1	1.8%	0.461µM*	-4.8	-0.5%	-95.4%
O=C(c1cc(C(F)(F)F)cc(C(F)(F)F)c1)N1CCC2(CCCN(Cc3ccccc3)C2)CC1	.	-19.7%	.	.	10.0%
O=Nc1c(O)[nH]c2ccc(F)cc12	0.3%	-15.2%	-88.1*	-3.9%	1.6%
COc1ccc(C(=O)CCS(=O)(=O)c2ccc(C)cc2)cc1	?	2.31µM*	?	8.3%	2.59µM*
O=C(NCc1ccccc1)c1ccc2nc(CCc3ccccc3)oc2c1	.	?	.	.	-28.4%
